About 13,000 (27%) of roughly 48,000 compounds showed an effect of 50% or more. The list shows a part of the results.

This assay has as its system Wolbachia pipientis. As to the kind of experiment: Anti-Wolbachia Cell-Based Screen. Also on record: scale not given: in the data most compounds retested in dose-response had high values. It counts as functional. Conditions: 5 µM.
`CC1CCCN(C(=O)c2ncncc2Cl)C1` (centres undefined): the “Percent Effect” value is recorded as -8.48%.

On to `O=S(=O)(N1CCCC1)N1CCc2sccc2C1`, for which the “Percent Effect” value is reported as -2.678%. `O=C(CN1CCN(c2ccc3nncn3n2)CC1)NC1CCCC1`: the “Percent Effect” value is on record as 0.9347%. In the case of `COCCN1CCC(CNc2cnc3ccccc3n2)CC1`, the “Percent Effect” value is -17.24%.

In the case of `NC(=O)[C@@H]1Cc2ccccc2CN1CCC(=O)N1CCOCC1`, the “Percent Effect” value was 8.62%.

`CCS(=O)(=O)N1C[C@@H](O)[C@H](N(C)Cc2ccc(F)cc2)C1`: the “Percent Effect” value was 127.5%. In the case of `COc1cccc(CN2CC(O)CN(S(C)(=O)=O)CC2=O)c1OC` (centres undefined), the “Percent Effect” value was 96.57%. As to `CNc1nc(C2CCCN2C(C)=O)nc2c1CCN(CC1CC1)C2` (centres undefined), the “Percent Effect” value was -2.53%. For `COc1cc(OC)cc(N2CCC(NCc3occc3C)C2=O)c1` (centres undefined), the “Percent Effect” value is on record as -29.36%. `Cc1nc(C)n(CC2CCCN2Cc2nc(N)c3ccccc3n2)n1` (centres undefined): the “Percent Effect” value is 4.973%. In the case of `CCn1nc(CC(C)C)cc1C(=O)N1CCOCC(O)C1` (centres undefined), the “Percent Effect” value is 14.61%. As to `CCC(C)(C)NC(=O)CSCc1ccc(S(=O)(=O)N(C)C)o1`, the “Percent Effect” value was found to be 5.588%.

As for `Cc1nnc2n1CCN(C(=O)c1cc(Cl)c(Cl)n1C)C2`, the “Percent Effect” value came out at -5.044%. For the compound `O=C(C1CCC1)N1CC[C@H](O)[C@@H]1Cc1cccnc1.O=C(O)C(F)(F)F`, the “Percent Effect” value was 95.67%. Regarding `O=C(NCCc1cccnc1)c1ccc2nccn2c1`, the “Percent Effect” value is given as -5.38%. For the compound `CCS(=O)(=O)N1CCCC2(CCCN2Cc2cccc(F)c2)C1.O=C(O)C(F)(F)F` (centres undefined), the “Percent Effect” value was -5.383%. For the compound `CCn1ccnc1S(=O)(=O)Cc1ccc(C(N)=O)cc1`, the “Percent Effect” value was -8.81%. For the compound `Cn1cc(CNC(=O)C2COCC(=O)N2Cc2ccccc2)cn1` (centres undefined), the “Percent Effect” value is recorded as -3.917%. `COc1cc(C)nc(N2CCN(C(C)c3nc(C)no3)CC2)n1` (centres undefined): the “Percent Effect” value was -6.748%.

`COC(=O)NCc1cc2n(n1)CCCN(C(C)=O)C2`: the “Percent Effect” value is on record as 17.7%. Take `Cc1cnc2c(c1NCc1ccncc1)c(=O)n(C)c(=O)n2C`: the “Percent Effect” value is -24.16%. The result for `CN(Cc1nc(-c2cccnc2)no1)C(=O)c1cnc2n1CCCC2` reads -9.583%; that for `O=C(Cc1ccccc1F)NCC1CCN(CCN2CCOCC2)C1` (centres undefined), 8.19%; that for `CC(NC(=O)NCCS(C)(=O)=O)c1ccc2c(c1)CCC(=O)N2` (centres undefined), 98.04%. The result for `COCc1nnc(-c2cccc(C(=O)N(C(C)C)C3CCC3)c2)o1` reads 24.51%. For `COC(=O)N1CCCCC1C(=O)N(C)Cc1cc(-c2cccnc2)no1` (centres undefined) the value was -13.17%; for `COc1ccccc1C(=O)N(Cc1nc(C)cs1)CC1CCCO1` (centres undefined), -4.042%; for `CCn1cc(CN2CCC(O)(Cn3ccc4ncccc43)CC2)cn1`, 79.32%. Consider `Cc1cnn(CCNC(C)c2nnc(-c3ccccc3)o2)c1` (centres undefined), for which the “Percent Effect” value is -3.26%.

Turning to `Cn1ccnc1CN1CCCN(C(=O)C2(C#N)CCCCC2)CC1`, the “Percent Effect” value was -11.9%.

In the case of `COc1cc(N2CCC(c3nccn3Cc3cccnc3)CC2)ncn1`, the “Percent Effect” value is recorded as 2.829%. For `CCC(CC)c1cc(CNC(=O)N2CCOCC2CC)on1` (centres undefined) the value was 8.113%; for `O=S(=O)(c1cccnc1)N1CCN(CC(O)c2cccs2)CC1` (centres undefined), -0.3613%; for `Cn1cc(CN2CCOC3(CCCN(c4cccc(F)c4)C3)C2)cn1.O=C(O)C(F)(F)F.O=C(O)C(F)(F)F` (centres undefined), -4.147%.

Regarding `Cc1nc(CN2CCC(CNC(=O)CCC3CCCC3)CC2)oc1C`, the “Percent Effect” value was -6.137%.

In the case of `COc1ccc(CNC(=O)N2CCCN(CC3CCCCC3)CC2)cn1`, the “Percent Effect” value was found to be -6.571%.

On to `NC(c1ccc(F)cc1)c1cccs1` (centres undefined), for which the “Percent Effect” value is given as 14.08%. For the compound `CN(Cc1noc(-c2ccccc2)n1)C(=O)CSc1nnc(N)s1`, the “Percent Effect” value was found to be 121.6%. Consider `Cn1cc(CN(Cc2ccccn2)Cc2ccccc2Cl)cn1`, for which the “Percent Effect” value was determined as 107.7%. Take `CNC(=O)C1(C)CN(c2nc(C)cc(C)n2)CCO1` (centres undefined): the “Percent Effect” value was 133.8%.

As to `C[C@H](c1ccc(F)cc1)n1c(C2CCC2)n[nH]c1=O`, the “Percent Effect” value is on record as 13.77%. Take `CN1C(=O)[C@H]2CC[C@@H]1CN(C(=O)Nc1ccccc1C(F)(F)F)C2`: the “Percent Effect” value is listed as -23.74%.

As to `COCC(c1cccc(C(F)(F)F)c1)N(C)C(=O)c1ccncc1` (centres undefined), the “Percent Effect” value is -9.987%.

As for `COc1ccc(CNC(C)c2cnn(C)c2)cc1OC1CCCC1` (centres undefined), the “Percent Effect” value was 106.9%. As to `NC(=O)[C@H]1CCCN(c2nccc(-c3c[nH]nc3-c3cccnc3)n2)C1`, the “Percent Effect” value is on record as 113.5%.

For `CCN(CC)C(C)CNC(=O)c1cccnc1Oc1cccnc1` (centres undefined), the “Percent Effect” value is on record as -104.8%. Regarding `CNC(=O)C1CCC(NC(=O)c2cc(C3CC3)n(C(C)(C)C)n2)CC1` (centres undefined), the “Percent Effect” value was 117.3%. For `Cc1c(C2NC3(CCCC3)C(=O)N2CC2CC2)cc(C#N)n1C` (centres undefined), the “Percent Effect” value is on record as -11.2%. For `COc1ccc(OC)c(C2CCN(C3CCN(C(C)=O)CC3)C2)c1` (centres undefined) the value was -1.425%. Regarding `O=C(c1ccc2c(c1)CCC2)N1C[C@@H](CN2CCOCC2)[C@@H](CO)C1`, the “Percent Effect” value is -9.126%. Take `COc1c(C2CCCN2C(=O)c2cc(C3CC3)on2)c(C)nn1C` (centres undefined): the “Percent Effect” value is reported as -11.04%.

Consider `COc1cccc(S(=O)(=O)CCN2CCCC2c2ccc[nH]2)c1` (centres undefined), for which the “Percent Effect” value is -2.252%. For `CN1CCN(C2CCN(Cc3ccc(Cl)cc3)CC2)C1=O` the value was -21.74%. The result for `CCC(=O)N1CCN(C(=O)Nc2cccc(F)c2)[C@H]2CS(=O)(=O)C[C@H]21` reads 4.618%; that for `CCOc1cc2c(cc1CN1CCC3(CCCNC3=O)C1)CCC2` (centres undefined), 106.5%; that for `Cc1nc(CCNC(=O)CC2CCN(C(C)C)CC2)sc1Cl`, -9.554%.

On to `O=C1CC(c2ccc3c(c2)OCO3)c2cn[nH]c2N1` (centres undefined), for which the “Percent Effect” value is given as 104.3%. For the compound `CC(=O)N1N=C(c2ccco2)OC1C(=O)NCC(C)C` (centres undefined), the “Percent Effect” value was 108.9%. The result for `CC1(C)Oc2ccc(NC(=O)c3ccc(=O)[nH]n3)cc2O1` reads -5.037%. As for `NC(=O)c1cccc(CNC(=O)NCCOc2ccc(F)c(F)c2)c1`, the “Percent Effect” value is 0.2822%.

For the compound `COc1nc2ccn(CCc3scnc3C)c(=O)c2cc1C#N`, the “Percent Effect” value is -7.908%. Consider `CC(C)(CNC(=O)Nc1ccc(S(=O)(=O)C(F)F)cc1)N1CCOCC1`, for which the “Percent Effect” value is listed as 14.64%. On to `OCCOc1cc(F)ccc1NCc1nc(-c2cccs2)no1`, for which the “Percent Effect” value is given as 14.46%.

In the case of `CCC(O)CN1CCN(C(=O)c2csc(COC)n2)CC1` (centres undefined), the “Percent Effect” value was -26.29%.

Values taken from ChEMBL document CHEMBL3988442, “University of Dundee, Small-Polar-MMV Screening Library” (2021).
